Rv3671c inh: Rv3671c serine protease inhibitors, primary screen, biochemical, fluorescence polarization, M. tuberculosis H37Rv | P9WHR9 | inhibition, % at 5.96 µM | hit rate 0.048% among 320,000 | AID 2606, 2010; in the data active = inhibition above about 38%;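 note: extracellular domain of Rv3671c used as enzyme; 0% = enzyme with DMSO and 100% = no enzyme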
SSB-PriA inh: inhibitors of Klebsiella pneumoniae PriA binding to SSB C-terminal tail, primary screen, biochemical, AlphaScreen; PriA–SSB C-terminal tail interaction (Klebsiella pneumoniae); AID 1272365, 2023; hit rate 0.6% among 430,000; inhibition, % at 33 µM; AlphaScreen SSBct-PriA binding, biotinylated peptide; in the data active = inhibition mostly above about 37%, no sharp cut-off; inactive = mostly below about 20%;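 note: plate controls were negative control peptide for no effect and reference peptide for full effect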
Mtb UGM inh: M. tuberculosis UGM enzyme inhibitors, primary screen, biochemical, fluorescence polarization, single point; UDP-galactopyranose mutase (Mycobacterium tuberculosis (strain ATCC 25618 / H37Rv)), …; purified UGM, fluorescence polarization probe displacement; inhibition, % at 10 µM; hit rate 0.06% among 320,000; in the data active = inhibition above about 10%, passing the limit was not always enough
PrPC TRFRET: inhibitors of human cell surface prion protein PrPC, primary screen, cell-based, TR-FRET. Major prion protein (Homo sapiens), P04156. TR-FRET read-out. inhibition, % at 13.8 µM. hit rate 0.43% among 370,000. AID 720596, 2013; in the data active = inhibition above about 24%; note: 0% = median of the test wells and 100% = reference compound wells
PrP UTR inh: inhibition of PrP 5' UTR reporter expression; cell-based PrP 5' UTR mRNA reporter, plate reader; inhibition, % (concentration not given with the values); hit rate 0.35% among 340,000; AID 488862, 2010; in the data active = inhibition above about 52%; note: 0 = median of the neutral control wells
FadD28 binding: inhibitors of FadD28 bisubstrate probe binding, primary screen, biochemical, fluorescence polarization, single point. hit rate 0.22% among 360,000. inhibition, % at 12.5 µM; in the data active = inhibition above about 8.5%, passing the limit was not always enough
PrPC confirm: confirmation of inhibitors of cell surface human prion protein, confirmation, cell-based, TR-FRET | hit rate 65% among 1,500 | cell surface PrPC level | shares compounds with PrPC TRFRET | inhibition, % at 13.8 µM; in the data active = inhibition above about 25%
LD9 tox: cytotoxicity in LD9 cells, cytotoxicity control for cell surface PrPc inhibitor project, cell-based, luminescence, high throughput | luminescence viability | hit rate 29% among 1,500 | inhibition, % at 13.8 µM | shares compounds with PrPC TRFRET; in the data active = inhibition above about 9.5%
Active calls of the source: *; . = no result given. Most compounds without a hit are left out; they make up all but 1.2% or so of the library.

SMILES | Rv3671c inh | SSB-PriA inh | Mtb UGM inh | PrPC TRFRET | PrP UTR inh | FadD28 binding | PrPC confirm | LD9 tox
COc1ccc(C(=O)OCC(=O)NC(=O)NC2CCCC2)cc1OC | -4.8 | -1.6 | 1.2 | 0.3 | 9.6 | 1.3 | . | .
CCCOc1ccc(C(CC(=O)O)NC(=O)c2sc3ccccc3c2Cl)cc1 (centres undefined) | 0.7 | -19.6 | 2.1 | 43.2* | -13.2 | -3.9 | 33.8* | -5.0
CCOc1cccc2sc(N(CCCN(C)C)C(=O)c3ccc(S(=O)(=O)N(CC)Cc4ccccc4)cc3)nc12 | -6.0 | 29.2 | 2.7 | -19.0 | -2.3 | -6.0 | . | .
CCOc1ccc(NC(=O)CCCOc2cc(=O)n(C)c3ccccc23)cc1 | -3.2 | -4.7 | 1.5 | -10.5 | -19.6 | -3.2 | . | .
CCOc1ccc(C2c3[nH]c4ccccc4c3CCN2C(=O)Cn2cncn2)cc1 (centres undefined) | -1.2 | 8.3 | -1.2 | 36.6* | -9.9 | -4.5 | 33.8* | -5.9
CC(C)c1ccc(/C=C(\c2nc3ccccc3[nH]2)S(=O)(=O)c2ccccc2)cc1 | -43.0 | 2.6 | -0.9 | 43.3* | -8.1 | -3.8 | 44.3* | -7.1
O=C(O)C(=Cc1ccccc1[N+](=O)[O-])c1ccc2c(c1)OCO2 | . | . | . | 27.3* | . | 0.4 | 0.2 | -6.8
O=C(CSc1ccc(-c2ccccn2)nn1)Nc1nccs1 | 13.5 | -13.0 | -0.1 | -1.0 | -52.7 | -4.6 | . | .
C[C@@H]1C[C@@H]([C@H](O)CC2CC(=O)NC(=O)C2)C(=O)[C@@H](C)C1 | -4.4 | 2.4 | 0.4 | 82.4* | 45.1 | -1.9 | 85.8* | 32.7*
CCN(CC)C(=O)CSc1nc(O)c(Cc2ccccc2)c(=O)n1-c1ccccc1 | -5.5 | -14.8 | 2.4 | 59.8* | -14.7 | 0.9 | 53.5* | -6.9
Cc1cc(CNC(=O)Cn2cnc3c2c(=O)n(C)c(=O)n3C)no1 | . | -16.0 | . | . | . | . | . | .
COc1ccc2c(c1)CCC1(C)CC(=O)C(Br)=C21 (centres undefined) | . | . | . | 42.1* | . | -2.3 | 67.5* | -4.2
Cc1nc(SCC(=O)NNC(=O)c2ccc(F)cc2)c2ccccc2n1 | -1.5 | 3.1 | -3.3 | 82.2* | -29.8 | -1.9 | 100.2* | -5.7
CCCc1c(-c2ccc(F)cc2F)ncn1Cc1cccc(-c2ccccc2)c1 | . | . | . | 29.9* | . | . | 18.3 | 7.9
CC(=O)c1ccc2nc(N)sc2c1 | . | 34.9 | . | . | . | . | . | .
CC(=O)NC(Cc1ccccc1)C(=O)OCC(=O)c1ccc(Br)cc1 (centres undefined) | -4.6 | 2.9 | 0.4 | 9.5 | -18.9 | -1.1 | . | .
Cc1ccc(C(=O)CSc2nnnn2-c2ccccc2)cc1C | . | -7.0 | . | . | . | . | . | .
Cc1nnc(NC(=O)Cc2c(C)nc(SCc3ccccc3F)[nH]c2=O)s1 | . | -5.0 | . | . | . | . | . | .
N#CNC(=Nc1cccc(F)c1)SCc1ccccc1F | 0.2 | -16.1 | -1.1 | 25.8* | -4.7 | 0.8 | 16.8 | 7.7
Cc1ccc2nc3c(c(C(=O)O)c2c1)CCC3 | -3.7 | -10.5 | 1.4 | 2.3 | -19.5 | 2.5 | . | .
COc1cccc2cc(C(=O)N3CCc4c(cnc5cc(C)nn45)C3)oc12 | . | -5.0 | . | . | . | . | . | .
COC(=O)/C(=C\c1ccc(O)cc1)c1nc2ccccc2[nH]1 | 2.3 | -0.5 | -1.5 | -5.3 | -41.0 | -2.6 | . | .
O=S(=O)(NCc1cccnc1-c1ccsc1)N1CCOCC1 | . | -6.0 | . | . | . | . | . | .
COc1cc(NS(=O)(=O)c2ccc(Nc3nc(-c4ccccn4)cs3)cc2)nc(OC)n1 | 10.4 | 11.1 | 3.6 | -5.9 | -20.6 | 3.1 | . | .
COc1ccccc1-c1nc(SCC(=O)Nc2ccccc2F)n[nH]1 | -5.0 | -9.9 | -1.7 | 3.2 | -3.3 | -0.7 | . | .
SMILES | Rv3671c inh | SSB-PriA inh | Mtb UGM inh | PrPC TRFRET | PrP UTR inh | FadD28 binding | PrPC confirm | LD9 tox
Cc1cc(OCCCCn2c(CO)nc3ccccc32)ccc1Cl | . | 1.0 | . | . | . | . | . | .
Cc1cc(NC(=O)Cn2cc(-c3nc(-c4ccccc4F)no3)ccc2=O)no1 | . | -2.0 | . | . | . | . | . | .
O=C(Nc1ccn(Cc2ccccc2F)n1)c1ccc(COc2ccc(Br)cc2)cc1 | -8.3 | -13.6 | 2.2 | 32.2* | -14.0 | -0.3 | 23.5 | 8.1
CC(C)(C)c1csc(NC(=O)c2ccc(Cl)s2)n1 | -5.4 | -26.0 | 1.1 | 40.3* | -63.3 | -6.9 | 44.9* | -8.9
CCOCc1c(C(=O)Nc2ccc3nc(N4CCOCC4)sc3c2)oc2ccccc12 | 12.8 | -17.9 | 1.3 | 33.4* | -19.9 | 0.0 | 15.7 | 6.4
N#C/C(=C\c1ccc(-c2ccc(S(N)(=O)=O)cc2)o1)c1ccc(Cl)cc1 | . | 10.0 | . | . | . | . | . | .
S=c1nc(C2COc3ccccc3O2)[nH][nH]1 (centres undefined) | 3.3 | 1.0 | -1.4 | -9.5 | -51.2 | 0.0 | . | .
COC(=O)C1(C)CCc2cc(OC)ccc2C1=O (centres undefined) | -4.9 | 1.5 | 2.3 | -4.4 | -24.1 | -1.4 | . | .
Cc1cc(OC2CN(C(=O)c3cc4ccccc4s3)C2)cc(=O)o1 | . | -11.0 | . | . | . | . | . | .
O=C(NC(=S)NNC(=O)c1cccs1)c1ccco1 | 3.1 | -9.5 | -0.9 | -1.7 | -46.3 | -1.3 | . | .
O=C(CSCc1ccccc1)NCc1cc(-c2ccncc2)n(C2CCCC2)n1 | . | -1.0 | . | . | . | . | . | .
COc1ccc(S(=O)(=O)N2CCOCC2)cc1C(=O)Nc1ccc(N2CCCCCC2)cc1 | . | 7.1 | . | 30.8* | -15.8 | 0.4 | 29.5* | 6.9
Cc1cc(C)c(O)c(C(=O)CC2CC(=O)NC(=O)C2)c1 | . | . | . | 71.1* | . | . | 66.0* | 34.4*
COc1ccccc1[C@@H]1NC(=O)NC(C)=C1C(=O)Nc1ccc(F)c(F)c1 | . | -7.0 | . | . | . | . | . | .
C=CCOC(=O)C1=C(C)NC(SCC(=O)N(CC)CC)=C(C#N)C1c1ccccc1 (centres undefined) | -0.3 | -15.3 | 3.0 | 28.9* | -1.7 | -1.9 | 35.4* | 8.4
Cc1ccc(OCc2nc3ccccc3n2C(C)C(=O)Nc2c(C)cccc2C)cc1 (centres undefined) | . | . | . | 33.0* | . | . | 25.5* | -2.8
CO[C@H]([C@H](C)/C=C/N(C)C=O)[C@@H](C)C(=O)CC[C@H](C)[C@H](O)[C@H](C)[C@H]1OC(=O)/C=C/C(C)=C/C[C@H](O)C[C@@H]2C=CC[C@@H](C[C@H](OC)C(C)(O)[C@@H](OC)C[C@@H](OC)[C@@H]1C)O2 (some centres undefined) | . | . | . | 47.1* | . | . | 41.8* | 25.1*
Cc1c(N/N=C(\C#N)C(=O)c2ccc(Cl)cc2)c(=O)n(-c2ccccc2)n1C | 8.3 | . | 1.2 | 34.5* | 22.0 | 1.2 | 25.5* | 24.7*
COc1cccc(C(=O)Nc2nc3c(s2)C[C@@H](C)CC3)c1OC | . | -18.0 | . | . | . | . | . | .
CC(C)(C)C1CCc2c(sc3nc(CCC(=O)NCc4ccccc4Cl)[nH]c(=O)c23)C1 (centres undefined) | . | -1.0 | . | . | . | . | . | .
Cc1cccc(NC(=O)CSc2nnc(-c3ccncc3)n2CC2CCCO2)c1 (centres undefined) | -1.6 | 5.3 | -0.9 | 60.3* | 7.9 | -2.9 | 3.8 | -6.9
O=C(CSC1CCCC1)N1CCC(COCc2ccccc2)CC1 | . | -17.0 | . | . | . | . | . | .
CC(/C=C1\SC(=S)N(CC(=O)Nc2ccc(C(=O)O)c(O)c2)C1=O)=C\c1ccccc1 | . | 5.0 | . | . | . | . | . | .
CCCc1cc(N2CCCC2)n2nc3nc(C)cc(C)c3c2n1 | . | -48.0 | . | . | . | . | . | .

Screens (PubChem)
